Rows were chosen to be rich in hits. Some 3.2% of all compounds tested hit in one or more screens of this group.
TRb SRC2 PPI = qHTS for Inhibitors of the Interaction of Thyroid Hormone Receptor and Steroid Receptor Coregulator 2; Thyroid hormone receptor beta (Homo sapiens), P10828; TRbeta-SRC2 peptide binding, fluorescence polarization; receptor liganded with 1 µM T3; Potency, µM (top dose mostly 106 µM), for inactives: at the top dose activity change, negative = inhibition, usual class: inhibitors; hit rate 0.065% among 280,000; AID 1469, 2008;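 further: plate controls were bound peptide for no effect and peptide without receptor for full effect; nearly all actives have a fitted effect of over 50% in size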
Target sequence (P10828 whole entry, looked up): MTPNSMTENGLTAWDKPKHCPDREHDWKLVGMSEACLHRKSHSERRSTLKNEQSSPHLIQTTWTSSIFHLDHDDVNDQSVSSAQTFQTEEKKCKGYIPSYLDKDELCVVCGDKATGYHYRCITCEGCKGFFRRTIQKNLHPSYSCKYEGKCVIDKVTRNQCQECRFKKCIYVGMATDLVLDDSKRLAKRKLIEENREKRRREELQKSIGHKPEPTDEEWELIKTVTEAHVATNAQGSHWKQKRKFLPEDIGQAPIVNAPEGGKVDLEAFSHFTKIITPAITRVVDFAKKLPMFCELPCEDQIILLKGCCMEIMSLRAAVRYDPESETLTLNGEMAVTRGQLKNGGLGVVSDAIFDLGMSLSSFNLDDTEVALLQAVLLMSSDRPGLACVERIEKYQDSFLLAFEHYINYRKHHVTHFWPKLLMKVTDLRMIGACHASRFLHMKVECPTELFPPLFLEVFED
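Assay buffer: 20 mM Tris-HCl, 100 mM NaCl, 10% glycerol, 1 mM EDTA, 0.01% NP-40, 1 mM DTT, 1 uM T3, 5% DMSO; TRb LBD 0.6 uM, Texas Red SRC2 20 nM; FP after 5 hr.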
Tau ThT inhib = qHTS for Inhibitors of Tau Fibril Formation, Thioflavin T Binding | AID 1460, 2008 | recombinant tau K18 P301L, heparin-induced fibrillization, ThT fluorescence | Potency, µM (series often up to 57.4 µM), for the others: at the highest dose activity, negative = inhibition, actives largely listed as inhibitors | hit rate 2.1% among 270,000; further: nearly all actives have a fitted effect of over 55% in size
Target sequence (P10636 561-689 P618L limits assumed): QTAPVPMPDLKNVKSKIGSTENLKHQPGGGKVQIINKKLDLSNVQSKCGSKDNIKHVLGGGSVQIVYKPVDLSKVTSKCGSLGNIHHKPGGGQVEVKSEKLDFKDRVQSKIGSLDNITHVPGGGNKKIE
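Fibril formation assay: tau K18 P301L at 15 uM with trace Alexa 594 label, heparin inducer 20 uM, pH 7 sodium acetate buffer, 37 C for 6 hr; endpoint ThT signal.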
Tau FP inhib = qHTS for Inhibitors of Tau Fibril Formation, Fluorescence Polarization; AID 1468, 2008; Microtubule-associated protein tau (Homo sapiens), P10636; K18 P301L tau heparin fibrillization, Alexa594 FP, 6 h; Potency, µM (titrated, usually from 57.7 µM), without a hit: top-dose activity, negative = inhibition, most hits filed as inhibitors; hit rate 0.39% among 280,000; further: nearly all actives have a fitted effect of over 55% in size
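K18 P301L tau (15 uM unlabeled/0.24 uM Alexa 594-labeled, final) + compound + heparin 20 uM final; 100 mM NaOAc pH 7; 6 hr 37 C; ThT 30 uM final added, 1 hr RT; FP ex 555/em 632 nm.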
Tau fluor cs = Counterscreen qHTS for Inhibitors of Tau Fibril Formation, Fluorescence Polarization; hit rate 0.93% among 280,000; Potency, µM (doses to about 57.7 µM), for the others: top-dose activity change, negative = decrease; AID 1463, 2008; tau K18 P301L Alexa594 fluorescence, heparin fibrillization; further: nearly all actives have a fitted effect of over 55% in size
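Human tau K18 P301L (15 uM unlabeled, 0.24 uM Alexa 594-labeled) in 100 mM sodium acetate pH 7 with 20 uM heparin, 6 hr at 37 C. ThT 30 uM added, 1 hr ambient; Alexa 594 FP and total fluorescence read at 555/632 nm.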
GoLoco inh red = qHTS Assay for Inhibitors of RGS12 GoLoco Motif Activity (Red Fluorophore); Potency, µM (series often up to 61.6 µM), without a hit: at the top dose activity, negative = inhibition, hits mostly inhibitors; hit rate 0.44% among 230,000; Gai1:RGS12 GoLoco peptide FP, rhodamine, 10 min; Guanine nucleotide-binding protein G(i) subunit alpha-1 (Homo sapiens), P63096; active means well fitted inhibition curve with a large enough effect, not every such curve was filed as active; inactive means no such curve, though single readings can be large or run the other way; further: nearly all actives have a fitted effect of over 30% in size
TexasRed fluor = Total Fluorescence Counterscreen for Inhibitors of the Interaction of Thyroid Hormone Receptor and Steroid Receptor Coregulator 2; TRb/SRC2 Texas Red total fluorescence interference; Potency, µM (series often up to 106 µM), for inactives: top-dose fluorescence change, negative = quenching; hit rate 0.29% among 280,000; AID 1479, 2009; active means well fitted curve in either direction with a large enough effect; inconclusive means small, poorly fitted or top-dose-only effect
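Flags fluorescent or light-absorbing compounds by total fluorescence, S + 2P, at 555 nm excitation and 632 nm emission. Mixture: 20 nM Texas Red SRC2 peptide, 0.6 uM human TRb LBD, 1 uM T3, 5% DMSO; compound exposure 5 h at ambient temperature.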
The depositor's hits bear a star; u = inconclusive; x = not tested or not shown; [ ] = remark or other dose. Unless noted, the call rests on the fitted dose curve; in most records, active means well fitted curve in the direction sought with a large enough effect; inconclusive means small, poorly fitted or top-dose-only effect, or another doubt; inactive means no such curve, though single readings can be large; an effect the other way counts as inactive or inconclusive. Unless noted, on the % scale 0 is the no-effect control and ±100 the full control effect; potency means the concentration at half of the fitted maximal effect.

SMILES | TRb SRC2 PPI | Tau ThT inhib | Tau FP inhib | Tau fluor cs | GoLoco inh red | TexasRed fluor
O=C(N/N=C/c1c[nH]c2ccccc12)c1ccncc1 | -3% | u | 5% | -16% | 2% | -2%
CC(=O)Nc1cc([N+](=O)[O-])ccc1N1CCOCC1 | -9% | -5% | 7% | -2% | -4% | -1%
CCOc1c(Nc2ccccc2O)c(=O)c1=O | 3% | -2% | 1% | 1% | 4% | -2%
CC1=CC(=NOC(=O)/C=C/c2ccccc2)C=C(C)C1=O | 8% | 22µM* | u | -28% | -2% | 1%
O=C(Nc1ccc(N2CCOCC2)cc1)c1cc2c(s1)CCCCC2 | -6% | 10µM* | 8% | u | 18% | -2%
Cc1csc(Nc2cccc3ccccc23)n1 | -1% | u | 0% | -20% | 6% | -6%
COc1ccc(C2=C(Nc3ccc(Br)c(C)c3)c3ccccc3C2=O)cc1 | -6% | u | 6% | 4µM*[quencher] | x | 1%
COc1cccc(C2C3=C(N=c4s/c(=C\c5ccc(O)cc5)c(=O)n42)c2ccccc2CC3)c1OC (stereo unspecified) | 1% | u | -7% | u | 6% | -3%
CC(Nc1cccc2ccccc12)C(=O)N/N=C/c1ccc([N+](=O)[O-])cc1 (stereo unspecified) | -17% | u | u | 7.9µM*[quencher] | 0% | 0%
Cc1ccc(S(=O)(=O)C(I)I)cc1 | -3%[201 µM] | x | x | x | x | -10%[201 µM]
CNCc1ccccc1Sc1cc(O)ccc1O | -7% | 18µM* | 32µM* | 18µM*[quencher] | 4.5µM* | -5%
Cc1ccc(O)c(N=Cc2cccs2)c1 | 3% | 25µM* | u | u | -5% | -7%
CC[C@H](C)[C@H](NC(=O)[C@H](Cc1ccc(O)cc1)NC(=O)[C@H](Cc1cnc[nH]1)NC(=O)[C@H](CCCNC(=N)N)NC(=O)[C@H](CC(C)C)NC(=O)[C@H](C)NC(=O)[C@H](CO)NC(=O)[C@H](Cc1ccc(O)cc1)NC(=O)[C@H](Cc1ccc(O)cc1)NC(=O)[C@H](CCCNC(=N)N)NC(=O)[C@H](C)NC(=O)[C@H](CCSC)NC(=O)[C@H](CC(=O)O)NC(=O)[C@H](CCC(=O)O)NC(=O)[C@H](C)NC(=O)[C@@H]1CCCN1)C(=O)N[C@@H](CC(N)=O)C(=O)N[C@@H](CC(C)C)C(=O)N[C@H](C(=O)N[C@H](C(=O)N[C@@H](CCCNC(=N)N)C(=O)N[C@@H](CCC(N)=O)C(=O)N[C@@H](CCCNC(=N)N)C(=O)N[C@@H](Cc1ccc(O)cc1)C(N)=O)[C@@H](C)O)[C@@H](C)CC | 1% | x | x | x | x | -4%
CC(C)Cn1[nH]c2c3c(ccc2c1=O)C(=O)c1ccccc1C3=O | 10% | 14µM* | 4% | u | 2% | -4%
COc1cc(SC#N)ccc1N=Cc1c(C)[nH]n(-c2ccc(Cl)cc2)c1=O | -2% | 11µM* | u | -23% | -1% | -7%
CCCc1ccc(-c2c(C)sc(N)c2C#N)cc1 | -6% | u | u | 16µM*[quencher] | 42% | -5%
CN(C)c1ccc(C(CNC(=O)c2ccccc2)c2c[nH]c3ccccc23)cc1 (stereo unspecified) | 0% | u | u | 14µM*[quencher] | 1% | -3%
Cc1nn(-c2ccccn2)c2c1C(=O)C(Br)CC2 (stereo unspecified) | u | 2.8µM* | 3.2µM* | u | -22% | -11%
O=C(O)CCN1C(=O)/C(=C\c2ccncc2)SC1=S | 4% | -20% | 2% | 4% | 5% | 1%
NC(Cc1ccccc1)(C(=O)O)C(=O)O | x | x | x | x | -1%[14.2 µM] | x
Cc1ccccc1C(=O)Nc1cccc(NC(=O)c2ccc(C(C)(C)C)cc2)c1 | -24%[53 µM] | 2% | -20% | -6% | x | 0.16µM*[quencher]
C=CCN1C(=O)/C(=C\c2ccco2)C(C(=O)OC)=C1C | -7% | 1% | 4% | -5% | -28% | -1%
O=C(O)c1cc(N/N=C/c2cccs2)ccc1Cl | -2% | u | -12% | -15% | 15% | -3%
CCN(CC)c1ccc(C(=O)Nc2ccccc2)cc1[N+](=O)[O-] | -4% | 16µM* | 7% | u | 20% | 0%
CC(C)C1Cc2c(C#N)c(N)sc(=S)c2CO1 (stereo unspecified) | 2% | 20µM* | 8% | u | 4% | -3%
SMILES | TRb SRC2 PPI | Tau ThT inhib | Tau FP inhib | Tau fluor cs | GoLoco inh red | TexasRed fluor
O=C1c2ccccc2-c2onc3c(NCCO)cc(NC4CCCCC4)c1c23 | u | 7.9µM* | u | 11µM*[quencher] | x | 40µM*[fluorescent]
CC[C@H](C)[C@H](NC(=O)CNC(=O)[C@H](C)NC(=O)[C@H](C)N)C(=O)NCC(=O)N[C@H](C(=O)N[C@@H](CC(C)C)C(=O)N[C@H](C(=O)N[C@H](C(=O)O)C(C)C)[C@@H](C)O)[C@@H](C)CC | -1% | x | x | x | x | -1%
O=[N+]([O-])c1cccc(-c2csc(Nc3ccccc3)n2)c1 | -3% | u | 13% | 25µM*[quencher] | 12% | -2%
C=C(C(=O)c1ccccc1)C(C)C(=C)C(=O)c1ccccc1 | -11% | 28µM* | -20% | -14% | 1% | 2%
COc1ccc(C(=O)c2no[n+]([O-])c2C(=O)c2ccc(OC)cc2)cc1 | 4% | 18µM* | u | -28% | -8% | -3%
COc1cc(NC(=O)O[C@@H]2C(=O)c3cc(Br)ccc3O[C@H]2c2ccc3c(c2)OCO3)cc(OC)c1OC | -1% | -9% | -5% | -19% | 3% | -1%
CCN(CC)c1ccc(/C=C2/C(=O)ON=C2C)cc1 | 8% | 8.9µM* | -6% | -28% | 100% | -13%
O=c1oc2ccccc2cc1-c1nc(-c2cccs2)no1 | 0% | -13% | -11% | -15% | x | -3%
CCC1CN(C(=O)N2CCC(C(=O)NCc3ccco3)CC2)c2ccccc2O1 (stereo unspecified) | 2% | 16% | u | 3.5µM*[quencher] | x | 4%
Fc1ccc(F)c(C2=NNC(=Nc3ccccc3F)SC2)c1 | -6% | -7% | -7% | -16% | 17% | 0%
CCOc1ccc(NC(=O)c2cc(S(=O)(=O)N3CCCCCC3)cn2C)cc1 | -11% | 4% | -5% | -4% | x | 2%
CCc1cccc(NC(=O)C2CCCN2S(=O)(=O)c2ccc3c(c2)n(C)c(=O)c(=O)n3C)c1 (stereo unspecified) | 7% | u | -2% | -5% | 3% | -3%
Oc1cccc2ccc[n+](CC(O)Cn3c4ccccc4c4ccccc43)c12 (stereo unspecified) | -12% | u | 14% | u | 19% | 0.89µM*[quencher]
CCCCC1=CC2=C(OC(C)=O)C(=O)C(C)(OC(=O)C3CCCC3)C(=O)C2=CO1 (stereo unspecified) | 8% | 28µM* | u | u | 13% | -1%
CS/C(=N\S(=O)(=O)c1ccc(Cl)cc1)c1ccccc1 | -2% | -3% | -6% | -8% | 2% | -1%

Screening data: PubChem BioAssay, National Center for Advancing Translational Sciences (NCATS)
